# Measured values published in PubChem BioAssay (NCATS).
# Where “and” joins values, the source holds several entries; their conditions need not be identical. Equal values may be shown once. Inconclusive results are not listed. A number with no mark means an inactive call. Calls of active or inactive are those of the source. Calls follow the shape of the dose curve; as a rule, active = well fitted inhibition curve with a large enough effect; inconclusive = small, poorly fitted or top-dose-only effect; inactive = flat fitted curve, though single readings scatter.
# Test system: NIH3T3
# Assay: Cytotoxic Profiling of Annotated Libraries Using Quantitative High-Throughput Screening (AID 1296008); also: nearly all actives have a fitted effect of over 60% in size
# Settings: Five cell lines viability, CellTiter-Glo ATP luminescence, 48-72 h; max response: stronger effect = lower value
# Description: Cell-based phenotypic screening is a commonly used approach to discover biological pathways, novel drug targets, chemical probes and high-quality hit-to-lead molecules. Many hits identified from high-throughput screening campaign are ruled out through a series of follow-up potency, selectivity/specificity, and cytotoxicity assays. Prioritization of molecules with little or no cytotoxicity for a more in-depth downstream evaluation influence the future direction of projects, so cytotoxicity profiling of the screening libraries at early stage is essential for increasing the likelihood of candidate success. […] For the annotated library, we also examined the primary targets and mechanistic pathways regularly associated with cell death. To our knowledge, this is the first study to use high-throughput screening to profile large libraries for cytotoxicity assessment in both normal and cancer cell lines. In summary, the results generated here constitutes a valuable resource for the scientific community and provides insight on identifying cytotoxic compounds with particular mechanisms of action, and prioritizing compounds with suitable cytotoxicity profile for further evaluation.
# A pintool (Kalypsys) was used to transfer 23 nL of compound solution to the 1536-well assay plates. After 48 or 72 hr incubation at 37 degree Celsius, 5% CO2 and 95% humidity, 2.5 uL of CellTiter-Glo (Promega) was dispensed into each well using a dispenser (Aspect Automation, St. Paul, MN) with solenoid valves (Lee Valves, Westbrook CT). Plates were left at room temperature for 10 min before imaging the ATP-coupled luminescence using a ViewLux microplate imager (PerkinElmer, Waltham, MA).
# % is scaled to controls: 0 for no effect and ±100 for the full control effect; potency is read from the fitted curve at half-maximal effect.
Compound,outcome,max response,Potency
CC(=O)N[C@@H](CS)C(=O)O,inactive,–,–
COc1cc2ncnc(-n3nc(-c4ccccn4)nc3N)c2cc1OC,–,0.54% and -22.1%,–
COc1cc(NC(=O)c2ccc(-c3ccc(Cl)cc3)o2)cc(OC)c1,–,1.05%,–
COc1cc2ncnc(Nc3ccc(F)c(Cl)c3)c2cc1OCCCN1CCOCC1,–,-12.1% and -4.13%,–
CC(C)C(=O)Oc1ccc(CO)cc1[C@H](CCN(C(C)C)C(C)C)c1ccccc1,inactive,-3.14%,–
CN(C[C@@H]1COCCO1)S(=O)(=O)Nc1ccc2ccc3ncc(-c4cnn(C)c4)cc3c(=O)c2c1,–,–,1.32 µM (active) and 8.2 µM (active)
CC[C@H]1OC(=O)[C@H](C)[C@@H](O[C@H]2C[C@@](C)(OC)[C@@H](O)[C@H](C)O2)[C@H](C)[C@@H](O[C@@H]2O[C@H](C)C[C@H](N(C)C)[C@@H]2O)[C@](C)(O)C[C@@H](C)CN(C)[C@H](C)[C@@H](O)[C@]1(C)O,inactive,–,–
O=C(O)CCc1nc(-c2ccccc2)c(-c2ccccc2)o1,inactive,3.82%,–
CC(=O)O[C@]1(C(C)=O)CC[C@@H]2[C@@H]3C[C@H](C)C4=CC(=O)CC[C@]4(C)[C@H]3CC[C@@]21C,–,-6.3%,–
Cc1ccc(/C=N/NC(=O)c2ccccc2Oc2ccccc2)o1,–,-19%,–
Oc1ccc(C2=Cc3ccc(O)cc3OC2)cc1,–,–,7.43 µM (active)
CN(C)CCC=C1c2ccccc2COc2ccc(CC(=O)O)cc21,inactive,–,–
COC(=O)C1=CO[C@@H](O)[C@@H]2C(CO)=CC[C@@H]12,inactive,–,–
C[C@H](NC(=O)C(=O)Nc1ccccc1C(C)(C)C)C(=O)N[C@@H](CC(=O)O)C(=O)COc1c(F)c(F)cc(F)c1F,inactive,–,–
O=C(O)c1cc(O)c2c(c1)C(=O)c1cccc(O)c1C2=O,–,0.522%,–
Cc1ccc(Nc2cc(-c3cccc(N4C(=O)c5ccccc5C4=O)c3)ncn2)cc1NS(C)(=O)=O,inactive,-7.13%,–
COCCOc1nc(-c2ccc(Cl)c(Cl)c2)n(-c2ccc(NC(=O)CCl)cc2)n1,–,–,4.11 µM (active)
COc1ccc2cc(-c3nc(-c4ccc(S(C)=O)cc4)[nH]c3-c3ccncc3)ccc2c1 (stereo not given),–,3.08%,–

Compound,outcome,max response,Potency
NC(=O)c1cccc(-c2cc(Nc3ccc(OC(F)(F)F)cc3)ncn2)c1,–,0.478% and -10.9%,–
COc1ccc2c(Oc3ccc(NC(=O)c4c(C)n(CC(C)(C)O)n(-c5ccccc5)c4=O)cc3F)ccnc2c1,–,–,8.33 µM (active) and 10.3 µM (active)
O=C(O)[C@H]1O[C@H](Oc2cc3oc(-c4ccccc4)cc(=O)c3c(O)c2O)[C@H](O)[C@@H](O)[C@H]1O,–,-17.6%,–
CN1[C@@H]2CCC[C@@H]1CC(NC(=O)c1nn(C)c3ccccc13)C2 (stereo not given in full),–,0.235%,–
O=C1C[C@@H](c2ccc(O)cc2)Oc2cc(O)cc(O)c21,–,1.63%,–
NC(=O)[C@@H](CCC(F)(F)F)N(Cc1ccc(-c2ncon2)cc1F)S(=O)(=O)c1ccc(Cl)cc1,–,-26.9%,–
O=C(O)c1c(Cl)c(Cl)c(Cl)c(Cl)c1-c1c2cc(I)c(=O)c(I)c-2oc2c(I)c(O)c(I)cc12,–,-19.3%,–
C[C@]12CCC3c4ccc(O)cc4CCC3C1CCC2=O (stereo not given in full),–,-7.72%,–
O=C(O)c1cc(-c2ccccc2)nc2ccccc12,inactive,0.25% and -0.385%,–
CS(=O)c1ccc(-c2nc(-c3ccc(F)cc3)c(-c3ccncc3)[nH]2)cc1 (stereo not given),–,3.16% and 3.83%,–
CCN(CC)CCOC(=O)c1ccc(N)cc1,–,-2.46%,–
CC1(C)S[C@H]2[C@H](NC(=O)[C@@H](N)c3ccc(O)cc3)C(=O)N2[C@@H]1C(=O)O,–,4.61%,–
CC1(C)CCC[C@@]2(C)[C@@H]1CC[C@@]1(C)OC(=O)C[C@H]21,–,1.1%,–
COc1ccc(C2CC(c3ccccc3)=NN2c2ccc(S(N)(=O)=O)cc2)cc1 (stereo not given),–,-14.6% and -17.5%,–
CC(C)(C)c1ccc(C(O)CCCN2CCC(C(O)(c3ccccc3)c3ccccc3)CC2)cc1 (stereo not given),–,-3.57%,–
Cc1nc(N)sc1-c1ccnc(Nc2ccc(N3CCOCC3)cc2)n1,–,–,11.8 µM (active) and 1.84 µM (active)
NS(=O)(=O)c1cccc2c1C(=O)c1cccc(O)c1C2=O,–,–,0.935 µM (active)
CC(C(=O)O)c1ccc(-c2ccccc2)c(F)c1 (stereo not given),–,-0.252%,–
